The record followed here is PubChem BioAssay (Tox21).

Experiment [1] can be described thus: qHTS RealTime-Glo MT Cell Viability Assay in HepG2 cells - 40 hour (AID 1224870). Note: nearly all actives have a fitted effect of over 50% in size. Note: potency is the fitted concentration of half-maximal effect. The procedure, abridged: (§1)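 HepG2 cells (600/well) mixed with RealTime-Glo MT reagent, settled 5 h at 37 C/5% CO2 before compound addition. Nonlytic NanoLuc luminescence from viable-cell prosubstrate reduction read repeatedly during 40 h treatment at 37 C.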
Experiment [2] in a line: qHTS RealTime-Glo MT Cell Viability Assay in HEK293 cells - 16 hour (AID 1224872). Note: nearly all actives have a fitted effect of over 50% in size. Note: potency is the fitted concentration of half-maximal effect. The procedure, abridged: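 Reads taken at 0, 8, 16, 24, 32 and 40 h from the same wells. HEK293 cells (600/well) carried RealTime-Glo reagents from seeding, with compound added after a 5 h settle at 37 C.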
A general note: qHTS replaces the single test concentration by a dilution series.

Experiment [3] can be described thus: qHTS RealTime-Glo MT Cell Viability Assay in HepG2 cells - 8 hour (AID 1224873). Note: nearly all actives have a fitted effect of over 55% in size. The method, boiled down:
as §1

Experiment [4] can be described thus: qHTS RealTime-Glo MT Cell Viability Assay in HEK293 cells - 40 hour (AID 1224874). Note: nearly all actives have a fitted effect of over 50% in size. Note: potency is the fitted concentration of half-maximal effect. The following applies: RealTime-Glo luminescence; max response: active compounds read low. The method, boiled down:
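600 cells/well were plated with the nonlytic NanoLuc/prosubstrate reagent, pre-incubated 5 h, then given 23 nL of compound in DMSO. Incubation at 37 C for 40 h, with luminescence from viable-cell-reduced substrate read repeatedly from 0 h.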

Experiment [5] can be described thus: A CellTox Green Cytotoxicity Assay to monitor cytotoxicity in HEK293 cells - 24 hour (AID 1224875). For activity change: series mostly up to about 77 µM. Note: nearly all actives have a fitted effect of over 45% in size. Note: potency is the fitted concentration of half-maximal effect. The procedure, abridged: (§2)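 HEK293 cells, 600/well, were preincubated 5 hours and then exposed to compounds at 37 C for up to 40 hours. A cell-impermeant cyanine dye staining dead-cell DNA was read by fluorescence at 0, 8, 16, 24, 32 and 40 h time points.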
Experiment [6] in a line: A CellTox Green Cytotoxicity Assay to monitor cytotoxicity in HepG2 cells - 16 hour (AID 1224876). Note: nearly all actives have a fitted effect of over 45% in size. Note: potency is the fitted concentration of half-maximal effect. The method, boiled down: (§3)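 HepG2 cells, 600/well, preincubated 5 h with CellTox Green dye, then exposed to Tox21 compounds in DMSO at 37 C for up to 40 h. Dead-cell DNA fluorescence read at the indicated time point.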
The nature of experiment [7]: qHTS RealTime-Glo MT Cell Viability Assay in HepG2 cells - 32 hour (AID 1224877). Note: nearly all actives have a fitted effect of over 55% in size. Note: potency is the fitted concentration of half-maximal effect. The procedure, abridged:
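HepG2 suspension premixed with RealTime-Glo reagents is plated at 600 cells per well and left 5 h at 37 C/5% CO2. Compounds in DMSO then go in, and bioluminescence reflecting viable cell number is recorded over 40 h.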

Experiment [8] in a line: A CellTox Green Cytotoxicity Assay to monitor cytotoxicity in HepG2 cells - 24 hour (AID 1224878). Note: nearly all actives have a fitted effect of over 45% in size. The procedure, abridged:
as §3

The nature of experiment [9]: A CellTox Green Cytotoxicity Assay to monitor cytotoxicity in HepG2 cells - 40 hour (AID 1224879). Note: nearly all actives have a fitted effect of over 40% in size. Note: potency is the fitted concentration of half-maximal effect. The procedure, abridged:
as §3

Experiment [10] in a line: A CellTox Green Cytotoxicity Assay to monitor cytotoxicity in HEK293 cells - 40 hour (AID 1224871). Note: nearly all actives have a fitted effect of over 45% in size. Note: potency is the fitted concentration of half-maximal effect. The procedure, abridged: as §2

Structures are written as SMILES. Inconclusive results are not listed. Values without a mark were called inactive. Calls of active or inactive are those of the source. Calls come from the whole dose curve; as a rule, active = well fitted curve in the direction sought with a large enough effect in the repeat runs; inconclusive = weak or mixed curves; inactive = no such curve, though single readings can be large; an effect the other way counts as inactive or inconclusive.
% is set by controls: 0 for no effect and ±100 for the full control effect.

Take `O=S(=O)(Cl)c1c(Cl)cccc1Cl`: the Potency result in experiment [1], in [2], in [3], in [5], in [6] and in experiment [7] was “inactive” throughout. In addition, the Potency result in experiment [8] and in experiment [9] was “inactive” throughout. The max response in experiment [4] is -11.9%.
`O=C(CCS)OCC(COC(=O)CCS)(COC(=O)CCS)COC(=O)CCS`: the Potency result in experiment [1], in experiment [10], in experiment [3], in [5], in experiment [6] and in [7] was “inactive” each time. Further, the Potency result in experiment [8] and in experiment [9] was “inactive” each time.
With `NC(=O)CCCCC(N)=O`, the Potency entry in experiment [1], in experiment [2], in experiment [3], in experiment [5], in experiment [6] and in experiment [7] was “inactive” each time. Also, the Potency entry in experiment [8] and in [9] was “inactive” each time. In [4], the max response was 1.27%.
On to `COc1ccc(-c2cc(=S)ss2)cc1`, for which the Potency entry in [1], in [10], in [2], in [3], in [6] and in [7] was “inactive” each time. The Potency result in experiment [8] and in experiment [9] was “inactive” each time.
Regarding `CNCc1ccc(NC(=O)c2c[nH]c3c2C(=O)CCC3)cc1`, the Potency entry in experiment [1], in [10], in experiment [3], in [6], in experiment [7] and in [8] was “inactive” in each case. In addition, the Potency result in experiment [9] is “inactive”.
`CC(=O)OCC1=C(C(=O)O)N2C(=O)[C@@H](NC(=O)CSc3ccncc3)[C@H]2SC1`: the Potency entry in experiment [1], in experiment [2], in [3], in [5], in [6] and in experiment [7] was “inactive” each time. Moreover, the Potency entry in experiment [8] and in experiment [9] was “inactive” in each case. Besides, the max response in experiment [4] was 5.21%.
With `CC(CN(CCN(CC(C)OCCO)CC(C)OCCO)CC(C)OCCO)OCCO` (configuration not stated), the Potency entry in experiment [1], in experiment [3], in experiment [5], in experiment [6] and in experiment [7] was “inactive” in each case. Also, the figures for the Potency in [2] and in experiment [4] were 18.8 µM (active) and 23.7 µM (active), respectively.
For `CCCCCCCCCCCCCCN(C)C`, the activity change, negative = cytotoxic was 10.3% [at 15.8 µM] in experiment [1] and 5.76% [at 15.8 µM] in experiment [7]. In addition, the results for the cytotoxicity increase in experiment [10] and in experiment [9] were -34.7% [at 15.8 µM] and -7.14% [at 15.8 µM], respectively. In experiment [3], the viability change, negative = cytotoxic was -0.602% [at 15.8 µM]. Also, the max response in experiment [4] was -29.2%. The activity change in [5] is -31.5% [at 15.8 µM, active compounds read high]. The cytotoxicity in experiment [8] was -3.33% [at 15.8 µM].
Regarding `CCCOC(=O)c1c(Cl)c(Cl)c(Cl)c(Cl)c1C(=O)OCCC`, the Potency entry in experiment [1], in experiment [2], in [3], in experiment [5], in experiment [6] and in experiment [7] was “inactive” throughout. Further, the Potency result in [8] and in experiment [9] was “inactive” each time. For the same compound, the max response in experiment [4] was 3.32%.
On to `Cc1ccc2c(c1[N+](=O)[O-])C(=O)c1ccccc1C2=O`, for which the Potency entry in experiment [1], in experiment [10], in [3], in experiment [6], in experiment [7] and in experiment [8] was “inactive” in each case. Besides, the Potency entry in experiment [9] is “inactive”. For the same compound, the Potency in [4] was 0.958 µM (active).
On to `Cc1cc(CCCOc2c(C)cc(-c3noc(C(F)(F)F)n3)cc2C)on1`, for which the Potency result in [1], in experiment [10], in experiment [3], in [5], in [6] and in [7] was “inactive” in each case. Moreover, the Potency entry in [8] and in [9] was “inactive” throughout.
As for `OCC(CO)n1cnc(-c2ccc(F)cc2)c1-c1ccnc(Oc2ccccc2)n1`, the Potency entry in [1], in experiment [10], in experiment [2], in experiment [3], in experiment [6] and in experiment [7] was “inactive” throughout. Moreover, the Potency entry in experiment [8] and in [9] was “inactive” each time.
For `CCOC(=O)c1c(N)sc2c1CCN(Cc1ccccc1)C2`, the Potency result in experiment [1], in experiment [10], in [3], in experiment [5], in [6] and in experiment [7] was “inactive” throughout. Moreover, the Potency result in experiment [8] and in [9] was “inactive” each time. In addition, in experiment [4], the Potency was 19 µM (active).
In the case of `CC(C)c1ccc(C#N)cc1`, the Potency result in experiment [1], in [10], in [3], in [5], in experiment [7] and in experiment [9] was “inactive” each time. Further, the Potency in [4] is 15.5 µM (active).
As to `CCCCCCCCCCCCCCCC(=O)OCC`, the Potency result in experiment [1], in experiment [2], in [3], in experiment [5], in experiment [6] and in experiment [7] was “inactive” each time. Further, the Potency result in experiment [8] and in experiment [9] was “inactive” each time. For the same compound, the max response in experiment [4] was 0.513%.
Regarding `CCN(CC)c1ccc(C(=C2C=CC(=[N+](CC)CC)C=C2)c2ccc(S(=O)(=O)O)cc2S(=O)(=O)[O-])cc1`, the Potency entry in [1], in [2], in [3], in [5], in experiment [6] and in [7] was “inactive” in each case. Further, the Potency entry in experiment [8] and in experiment [9] was “inactive” each time. Moreover, in experiment [4], the max response was -1.18%.
Turning to `O=C(Oc1ccccc1)c1ccc2ccccc2c1O`, the Potency result in experiment [1], in [10], in [3], in experiment [5], in experiment [7] and in experiment [9] was “inactive” in each case. In experiment [4], the max response is -20.6%.
Consider `CC(C)C(O)C(C)(C)CO` (configuration not stated), for which the Potency entry in experiment [1], in experiment [3], in experiment [5], in [6], in experiment [7] and in experiment [8] was “inactive” throughout. Further, the Potency entry in experiment [9] is “inactive”. Further, the Potency in experiment [2] and in [4] was 0.899 µM (active) each time.
Consider `c1ccc(CNc2ncnc3c2ncn3C2CCCCO2)cc1` (configuration not stated), for which the Potency result in [1], in [10], in [3], in experiment [5], in [6] and in experiment [7] was “inactive” each time. Besides, the Potency result in experiment [8] and in experiment [9] was “inactive” in each case.
On to `CC[C@H]1OC(=O)[C@H](C)[C@@H](O[C@H]2C[C@@](C)(OC)[C@@H](O)[C@H](C)O2)[C@H](C)[C@@H](O[C@@H]2O[C@H](C)C[C@H](N(C)C)[C@H]2O)[C@](C)(O)C[C@@H](C)CN(C)[C@H](C)[C@@H](O)[C@]1(C)O`, for which the Potency result in experiment [1], in [10], in experiment [2], in experiment [3], in experiment [5] and in experiment [7] was “inactive” in each case. For the same compound, the Potency entry in experiment [9] is “inactive”.
As for `CO[C@@H]1[C@@H](OC)[C@H](C)[C@@](O)(CC(=O)O)O[C@H]1[C@H](C)[C@H]1O[C@@]2(CC[C@@](C)([C@H]3CC[C@@](C)([C@@H]4O[C@@H]([C@H]5O[C@](C)(O)[C@H](C)C[C@@H]5C)C[C@@H]4OC4C[C@H](OC)[C@@H](OC)[C@H](C)O4)O3)O2)C[C@H](O)[C@H]1C` (some centres not stated), the Potency in experiment [1] was 6.01 µM (active); in experiment [10] it was 4.77 µM (active); in experiment [2] it was 5.35 µM (active); in [4], 2.39 µM (active); in experiment [7], 5.35 µM (active); in [9], 6.74 µM (active).
Regarding `CCCCCCOC(=O)CCCCC`, the Potency entry in experiment [1], in [2], in [3], in experiment [5], in experiment [6] and in [7] was “inactive” each time. The Potency entry in experiment [8] and in experiment [9] was “inactive” throughout. In addition, the max response in experiment [4] is 0.369%.
In the case of `CC(O)Cn1cnc2c1c(=O)n(C)c(=O)n2C` (configuration not stated), the Potency entry in [1], in experiment [2], in experiment [3], in [5], in experiment [6] and in experiment [7] was “inactive” in each case. Besides, the Potency entry in experiment [8] and in experiment [9] was “inactive” throughout. For the same compound, the max response in [4] is 5.1%.
Consider `O=C(O)c1ccc(O)cc1O`, for which the Potency result in [1], in experiment [2], in experiment [3], in experiment [5], in experiment [6] and in experiment [7] was “inactive” throughout. The Potency result in experiment [8] and in experiment [9] was “inactive” in each case. Also, the max response in experiment [4] is -2.47%.
For the compound `CCCCCCCCCCCCCOS(=O)(=O)O`, the Potency result in experiment [1], in experiment [2], in [3] and in experiment [7] was “inactive” each time. The max response in experiment [4] is -4.56%. Besides, the Potency in [5] was 24.5 µM (active).
As to `CC1CCC(C(C)CS)CC1S` (configuration not stated), the Potency result in experiment [1], in experiment [2], in [3], in experiment [6], in experiment [7] and in experiment [8] was “inactive” throughout. The Potency result in experiment [9] is “inactive”. For the same compound, in experiment [4], the max response is 10.8%. In experiment [5], the Potency was 43.6 µM (active).
Regarding `c1ccc(CCCc2ccncc2)cc1`, the Potency entry in [1], in experiment [3] and in experiment [7] was “inactive” in each case. Besides, the max response in [4] was -19.7%. Further, the Potency in experiment [6] is 12.3 µM (active).
For the compound `CCC(=O)OCc1ccc(OC)cc1`, the Potency result in experiment [1], in experiment [2], in experiment [3], in [7], in experiment [8] and in experiment [9] was “inactive” each time. Besides, the max response in experiment [4] is 0.878%.
For the compound `CCN(CC)CCOC(=O)C(c1ccccc1)c1ccccc1`, the Potency result in experiment [1], in experiment [2], in experiment [3], in experiment [7], in [8] and in [9] was “inactive” throughout. Further, the max response in experiment [4] is 0.0208%.
For `C1=CCC2CC=CC2C1` (configuration not stated), the Potency entry in experiment [1], in experiment [2], in [3], in [6], in experiment [7] and in experiment [9] was “inactive” in each case. In experiment [4], the max response is 16.8%.
